Screens deposited in PubChem BioAssay by National Center for Advancing Translational Sciences (NCATS).
In the library only some 3% were active in any assay of this set; here they are far more common.
DRD3 antagonist = D3 dopamine receptor (human) antagonism; P35462; D3R cells, DiscoveRx beta-arrestin luminescence, antagonist mode; active compounds read low; max response, negative = inhibition, %; 360,000 compounds, 2.5% hits; AID 652054; in the data active = max response below about -50%; inconclusive = no clear call, values can overlap the other calls; note: % is set by controls: 0 for no effect and ±100 for the full control effect
Target sequence (P35462 whole entry, looked up): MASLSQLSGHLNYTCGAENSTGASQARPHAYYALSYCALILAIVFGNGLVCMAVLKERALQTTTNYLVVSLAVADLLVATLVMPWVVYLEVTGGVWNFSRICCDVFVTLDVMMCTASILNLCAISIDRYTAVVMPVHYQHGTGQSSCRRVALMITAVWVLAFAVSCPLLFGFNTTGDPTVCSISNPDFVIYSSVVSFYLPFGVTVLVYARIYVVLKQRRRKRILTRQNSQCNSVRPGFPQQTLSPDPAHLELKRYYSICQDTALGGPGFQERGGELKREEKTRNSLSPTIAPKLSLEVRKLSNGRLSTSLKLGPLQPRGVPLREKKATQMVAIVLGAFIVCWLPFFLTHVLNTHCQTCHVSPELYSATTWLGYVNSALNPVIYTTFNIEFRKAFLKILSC
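Cells plated overnight at 1500 cells/well, then exposed to library compounds with dopamine controls for 90 minutes at 37 degrees C. DiscoveRx reagent added for 30–60 minutes at room temperature; luminescence read, quantitative HTS format.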
Nrf2 activator = activators of Nrf2 (ARE) signaling. AREc32 ARE-luciferase reporter (MCF7-derived line), luminescence, 24 h. Potency, µM (titrated, usually from 46.1 µM), without a hit: at the highest dose activation, hits mostly activators. 410,000 compounds, 0.31% hits. AID 624171; note: potency is the fitted concentration of half-maximal effect; % of control where 0% means no effect; nearly all actives have a fitted effect of over 65% in size
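ARE activation measured as luciferase luminescence (Steady-Glo, 30 min RT) in AREc32_Fluc cells after 24 hr compound exposure at 37 deg C, 5% CO2; cells seeded overnight at 1000/well in OPTI-MEM, 5% FBS.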
D3 ag = D3 dopamine receptor (human) agonism. 410,000 compounds, 0.58% hits. P35462. D3R DiscoveRx beta-arrestin cells, luminescence, 90 min. AID 652048. max activation, %; in the data active = max activation above about 30%; note: 0% is about no effect
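Agonist mode: compounds and dopamine controls were applied to plated cells for 90 min at 37 degrees C after an overnight attachment at 1500 cells/well. Luminescent read-out followed 30 - 60 minutes at room temperature with DiscoveRx detection reagent.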
GRP78 ERSR act = induces the endoplasmic reticulum stress response in human glioma cells; Potency, µM, without a hit: top-dose activation, actives largely listed as activators; 420,000 compounds, 0.02% hits; AID 602332; U87-MG GRP78 promoter luciferase reporter, 16 h; note: potency is the fitted concentration of half-maximal effect; series mostly up to about 76 µM; % of control where 0% means no effect; nearly all actives have a fitted effect of over 35% in size
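Stably transfected U87-MG glioma cells carrying a GRP78-based luciferase sensor; 16 h compound incubation. Luminescence end-point read 10 min after Bright-Glo addition at room temperature.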
Starred values were filed as active, the others as inactive; ? = inconclusive; nt = no result given. Unless noted, calls come from the whole dose curve; as a rule, active = well fitted curve in the direction sought with a large enough effect; inconclusive = small, poorly fitted or top-dose-only effect, or another doubt; inactive = no such curve, though single readings can be large; an effect the other way counts as inactive or inconclusive.

SMILES	DRD3 antagonist	Nrf2 activator	D3 ag	GRP78 ERSR act
CCC(=O)N1CCc2cc(Br)cc(S(=O)(=O)N3CCCC(C(=O)Nc4cc(C)ccc4OC)C3)c21 (configuration not stated)	nt	-1%	-14	-3%
NC(=O)c1ccccc1NC(=S)NC(=O)c1ccc(Br)o1	-23	14µM*	-17	5%
Cc1ccccc1-c1n[nH]c(=S)n1/N=C/C=C/c1ccco1	-12	13µM*	-13	-4%
COc1cccc(C(=O)N2CCCC(c3nc(SCCN4CCOCC4)ncc3C)C2)c1 (configuration not stated)	nt	nt	nt	-5%
Cc1nn(C)cc1/C=C1\SC(=S)NC1=O	-70*	0%	0	2%
CCN1CCN(Cc2ccc(NC(=O)CC3Oc4ccc(C)cc4NC3=O)cc2)CC1 (configuration not stated)	-10	0%	-9	-4%
C=CCN1CCN(C(=O)c2ccc(-c3ccccc3)cc2)CC1	-28	-1%	-10	1%
CCCCC(=O)Nc1ccc(C(=O)NCCc2ccccc2)cc1	-62*	2%	-17	-3%
O=c1[nH][nH]cc1C=Nc1ccccc1Cl	3	0%	-3	-1%
Oc1ccccc1CN1CCC(C(O)(c2ccccc2)c2ccccc2)CC1	0	5%	-4	-5%
Brc1ccc(C2=CC(c3ccco3)n3nnnc3N2)cc1 (configuration not stated)	-22	5µM*	2	-1%
CC1=Nc2ccccc2/C1=C(/C)c1c(C)[nH]c2ccccc12	nt	nt	nt	-1%
Cc1ccc(C2CC(=O)N3CN(Cc4ccco4)CSC3=C2C#N)cc1 (configuration not stated)	-59*	3%	-1	-4%
Cc1cc(C)c(CN2CCN(C(=O)Cn3cnc4c(NCc5ccccc5)ncnc43)CC2)c(C)c1	11	1%	31*	-3%
CC(=O)Nc1ccc(NC(=O)C2Cc3c(-c4ccco4)ccnc3O2)cc1 (configuration not stated)	-61*	-1%	-8	0%
COc1cc2c(cc1OC)C(c1ccccc1)N(C(=O)CCl)CC2 (configuration not stated)	-62*	10%	-2	-16%
NS(=O)(=O)c1ccc(N2CCN(CCOc3ccc(Cl)cc3)CC2)nc1	-12	2%	36*	-3%
CCN1CCN(c2ccc([N+](=O)[O-])c(Sc3nc4ccccc4[nH]3)c2)CC1	-94*	0%	-39	-3%
O=C(NCCN1CCCCC1)c1cc(COc2c(F)cccc2F)on1	-62*	2%	-28	8%
CC(C)OCCCNC(=O)Cn1ncc2c(=O)oc3ccccc3c21	0	-1%	3	-2%
Cc1ccc(C(=O)OCc2c(C)noc2C)cc1NC(=O)c1ccco1	6	4µM*	13	-5%
O=C(NCCCc1nc2ccccc2n1CCCCOc1ccccc1)C1CCCCC1	nt	nt	nt	-6%
CC(C)c1ccc2c(c1)C1(NN=C(c3ccccc3)S1)C(=O)N2 (configuration not stated)	10	5%	-10	?
C1=C[C@@H]2CCN(Cc3ccccc3)Cc3cccc(c32)C1	?	3%	-50	-2%
COc1ccc(/C=c2\[nH]c(=O)/c(=C/c3ccc(OC)cc3)[nH]c2=O)cc1	nt	nt	nt	-3%
SMILES	DRD3 antagonist	Nrf2 activator	D3 ag	GRP78 ERSR act
Clc1ccc(Cl)c(OCCCCNCc2ccccc2)c1	-69*	6%	-13	-10%
O=C(NCc1cccc(Cl)c1)C1Cc2c(-c3cccc(F)c3)ccnc2O1 (configuration not stated)	25	4%	1	-3%
CCOc1ccc(C(=O)C(CN2CCOCC2)c2ccccc2)cc1 (configuration not stated)	-7	?	-8	-10%
COc1ccccc1/C=C/C=N/n1c(-c2ccc(Cl)cc2)n[nH]c1=S	-63*	0%	-18	-3%
CCOC(=O)N1CCN(C(=O)c2ccc3c(c2)N(C)C(=O)/C(=C\c2ccc(OCC)c(OC)c2)S3)CC1	63	5%	46*	-3%
O=C(O)c1nn(Cc2ncc(-c3cccc(Cl)c3)o2)c(=O)c2ccccc12	8	3%	33*	0%
CSc1ccccc1NC(=O)C1(C)CCN1C(=O)Cc1ccc(Cl)cc1Cl (configuration not stated)	0	4%	0	-2%
